Among all 340,000 compounds or so, about 6,400 (1.9%) were called active. About 4% were inconclusive and are not listed. This is one part of a sample in which actives are shown more often than they occur. Calls follow the shape of the dose curve; as a rule, active = well fitted falling curve with a large enough effect; inconclusive = small, poorly fitted or top-dose-only effect; inactive = no such curve, though single readings can be large or run the other way.
target: ATP-dependent Clp protease proteolytic subunit (Bacillus subtilis (strain 168)) (UniProt P80244); test: qHTS Assay for Activators of ClpP; also: the source files actives as falling curves though it sought activators and does not explain the sign; nearly all actives have a fitted effect of over 65% in size; details: purified B. subtilis ClpP, FRET peptide cleavage, 20 min; series mostly up to 57.5 µM
Text: The Clp protease proteolytic subunit (ClpP) is the core unit of the Clp complex belonging to the peptidase family S14 that hydrolyzes protein into small peptides in the presence of ATP and magnesium. It is ubiquitously expressed and is the major protease in bacteria. […] Unlike common antibiotics that simply interfere with the essential enzyme activity, ADEP binding activates the ClpP core in the absence of the regulatory Clp-ATPases leading to uncontrolled proteolysis and eventually cell death. Activators binding to the docking site on ClpP can also block formation of the ClpXP and ClpA/C-P holoenzyme complexes interfering with the normal biological functions of ClpP and thus have the potential to become new anti-microbials.
To identify activators of ClpP, a FRET based quenching reversal assay was developed using a purified B. subtilis ClpP and a decapeptide substrate (FRET-FV). The FRET-FV is tagged with a fluorescent molecule amino benzoic acid (donor) at the N-terminus and a nitrotyrosine quencher (acceptor) at the C-terminus. FRET-FV cleaves upon activation of ClpP with ADEP treatement and reverses the quenching effect of the nitrotyrosine causing an increase in fluorescence emission signal at 430nm. This assay was used to screen the Molecular Libraries Small Molecule Repository (MLSMR).
NIH Molecular Libraries Probe Production Centers Network [MLPCN]
NIH Chemical Genomics Center [NCGC]
Assay Submitter (PI): Michael Maurizi, National Cancer Institute
Two and a half microL/well of purified enzyme solution (final concentrations 10 microg/mL B. subtilis ClpP in 100 mM Tris/HCl pH8, 100 mM KCl, 0.05% low protease BSA, 2.5% glycerol, 0.01% Tween-20 buffer) was dispensed into 1536-well assay plates (Greiner, black solid, medium-binding plates) with Aurora Discovery BioRAPTR Flying Reagent Dispenser (FRD, Beckton-Dickenson). Compound solution (23 nL) was transferred to the assay plate using Kalypsys pin tool equipped with a 1536-pin tool. […] FRET signals at time 0 and after 20 min room temperature incubation were obtained using the PerkinElmer Envision plate reader with 320nm excitation and 430nm emission filters. Delta FRET value (Time 20 - Time 0) was calculated and normalized to the delta FRET value of positive control ADEP (5.8 microM final concentration) and negative control DMSO and no enzyme wells.
Potency is read from the fitted curve at half-maximal effect.

Potency, inactive:
N#Cc1ccc[n+](CC(=O)c2ccc(F)cc2)c1
CSCCC(C(=O)NC(C)(C)C)n1c(-c2ccccc2)nc2ccccc21 (stereo unspecified)
COc1cccc(CNc2nc(NCc3ccccc3OC)nc3ccsc23)c1
C#Cc1cc(N2CCN(C(=O)c3ccoc3)CC2)n2nc(-c3cccc(Cl)c3)cc2n1
Cc1cc(C)c(S(=O)(=O)NN=C2c3ccccc3[C@H]3Cc4csc[n+]4[C@@H]23)c(C)c1
COc1ccc2oc(=O)c(C(=O)N3CCCc4ccccc43)cc2c1
O=C(NCc1ccc(F)cc1)c1cc(C2CCCCN2C(=O)C2CCCCC2)on1 (stereo unspecified)
CCOC(=O)C1CCCN(C(=O)c2cc(-c3cccs3)oc2C)CC1 (stereo unspecified)
CCN(CC)CCCNC(=O)CCn1nc(-c2ccc(Cl)cc2)ccc1=O
COC(=O)[C@@]12C[C@@H](CC(=O)NCc3cccc(C(F)(F)F)c3)C(=O)N(Cc3ccco3)C1=CCC(C)(C)C2
COc1ccc(Cl)cc1NC(=O)NCC1CCN(Cc2ccccc2F)CC1
COc1nc(NCc2ccc(Cl)cc2)nc(OC)n1
O=C(C[C@H]1C[C@H]2c3cc(NS(=O)(=O)c4ccc(F)cc4)ccc3O[C@H]2[C@H](CO)O1)NCc1cc(F)ccc1F
CCOc1ccccc1NC(=O)Cn1c(=O)n(Cc2ccco2)c(=O)c2sc3ccccc3c21
COc1ccc(OCC(=O)Nc2nnc(-c3ccco3)s2)cc1
CCCCCCCCN1C(=O)[C@H](CC(=O)NCc2cccc3ccccc23)C[C@@]2(C(=O)OC)CCCCC=C12
O=C(Nc1cccc(-c2nnc(-c3ccccc3)o2)c1)C1CCCO1 (stereo unspecified)
CCOC(=O)CSC1=Nc2ccccc2C2=NC(CCC(=O)NCc3ccc(F)cc3)C(=O)N12 (stereo unspecified)
COC(=O)c1ccc2nc(-c3cccc(Br)c3)c(Cc3ccc(OC)cc3C)n2c1
Cc1ccc(CNC(=O)CSC2=Nc3ccccc3C3=NC(C)C(=O)N23)cc1 (stereo unspecified)
COc1ccc(OC)c(C(=O)c2ccc(Cl)cc2)c1

Potency, active:
CCN(CC(=O)Nc1ccccc1OC)C(=O)CC1CC2CCC1C2 (stereo unspecified) 35.5 µM
CSc1ccc(-c2c(C#N)c(N)nc3c2c(C)nn3-c2ccccc2)cc1 22.4 µM
CCN(CC)CCNC(=O)CCCCCn1c(=O)[nH]c2cc(C(=O)OC)ccc2c1=O 28.2 µM
O=C(NCc1ccccn1)c1cnc2sccn2c1=O 28.2 µM
Cc1cccn2c(=O)c3cc(C(=O)N4COCC4(C)C)n(C)c3nc12 28.2 µM

— PubChem BioAssay AID651965 (National Center for Advancing Translational Sciences (NCATS), 2013)
